Source: PubChem BioAssay (several laboratories)
Compounds with a hit are over-represented: about 1.2% of the library has one in this group of screens.
NR2F2 inh: NR2F2 (human) inhibition, primary screen | hit rate 0.7% among 370,000 | HEK293T NGFI-A luciferase reporter, luminescence | AID 686940 | inhibition, % at 8.6 µM;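 active = inhibition above a per-plate cutoff, mean inhibition of test wells between control levels plus 3 SD, cut at about 38% in these data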;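 also: cells cotransfected with COUP-TFII expression vector driving the NGFI-A reporter; 0% = median of COUP-TF2 test wells and 100% = reporter-only cells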
Target sequence (P24468 whole entry, looked up): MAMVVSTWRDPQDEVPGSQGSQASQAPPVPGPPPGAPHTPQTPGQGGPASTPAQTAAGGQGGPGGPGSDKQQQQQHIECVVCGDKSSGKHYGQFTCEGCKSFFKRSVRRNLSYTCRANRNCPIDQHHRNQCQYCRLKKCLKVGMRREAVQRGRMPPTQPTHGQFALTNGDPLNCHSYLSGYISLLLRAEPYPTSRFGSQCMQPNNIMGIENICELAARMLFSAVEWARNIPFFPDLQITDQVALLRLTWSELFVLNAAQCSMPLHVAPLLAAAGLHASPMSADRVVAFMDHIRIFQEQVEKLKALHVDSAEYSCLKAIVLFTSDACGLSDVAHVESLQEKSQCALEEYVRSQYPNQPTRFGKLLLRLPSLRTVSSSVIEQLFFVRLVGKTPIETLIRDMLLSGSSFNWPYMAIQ
Efflux pump mplx: inhibitors of Candida antifungal efflux pumps expressed in yeast; inhibition, % at 10 µM; S. cerevisiae Candida pump triplex, Nile Red efflux; hit rate 0.44% among 330,000; AID 485275;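 active = plate passing quality check with inhibition over a set limit, or well fluorescence over plate mean plus 4 SD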;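 also: Nile Red retained in pooled yeast measured as flow cytometry median fluorescence; 0% = buffer negative control and 100% = Enniatin B positive control; higher means more Nile Red kept so more efflux inhibition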
SRC1 inh: human NCOA1 inhibition; Q15788; hit rate 0.12% among 360,000; inhibition, % at 3.6 µM; HEK293 GAL4-SRC1 luciferase reporter, luminescence;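 active = inhibition above the campaign mean plus 3 SD, with each screening campaign given its own cutoff, cut at about 60% in these data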;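 also: 0% = DMSO treated cells and 100% = gossypol at 36 µM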
NR5A2 inv ag: suppresses constitutive activity of human LRH-1; O00482; HEK293T StAR-luciferase reporter, LRH-1 transfected, 24 h; inhibition, % at 3.6 µM; hit rate 0.13% among 360,000; AID 602396;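 active = inhibition above the mean inhibition of all tested compounds plus 3 SD, cut at about 73% in these data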;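 also: 0% = DMSO wells and 100% = reporter-only cells lacking LRH-1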
NCOA3 inh: inhibitors of human steroid receptor coactivator 3 (SRC3). Q9Y6Q9. HEK293 GAL4-SRC3 luciferase reporter, luminescence. inhibition, % at 3.6 µM. hit rate 0.17% among 360,000;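 active = inhibition above a per-campaign cutoff, the mean of all compounds plus 3 SD, cut at about 60% in these data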;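 also: 0% = DMSO-treated cells and 100% = gossypol-treated cells at 36 µM; higher means less SRC3-driven luciferase light from the GAL4 reporter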
SRC2 inh: human SRC2 (NCOA2) inhibition; Q15596; HEK293 GAL4-SRC2 luciferase reporter, luminescence; inhibition, % at 9 µM; hit rate 0.17% among 370,000; AID 651957;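 active = inhibition above the mean inhibition of all tested compounds plus 3 SD, set per campaign, cut at about 52% in these data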;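 also: 0% = DMSO treated cells and 100% = cells given Gossypol at 36 µM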
Cmpd fluor yeast: compound fluorescence in yeast efflux pump counter-screen | shares compounds with Efflux pump mplx | S. cerevisiae AD/pABC3, flow cytometry | fluorescence ratio to DMSO, % at 10 µM | hit rate 4% among 1,700 | AID 588517;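 active = fluorescence ratio to DMSO above its plate's cutoff, the plate mean ratio plus 5 SD, cut at about 210% in these data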;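 also: unstained yeast with no Nile Red so the signal is compound autofluorescence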
Mdr1 pump inh: blocks the Candida albicans Mdr1 efflux pump in yeast. shares compounds with Efflux pump mplx. S. cerevisiae AD/CaMDR1, Nile Red efflux, flow cytometry. inhibition, % at 10 µM. hit rate 1% among 1,700. AID 588518; in the data active = inhibition above about 26%;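 also: 0% = DMSO vehicle and 100% = reference inhibitor; higher means more Nile Red retained so more efflux inhibition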
CaCdr2 efflux inh: Candida Cdr2 efflux pump inhibition; hit rate 4% among 1,700; Nile Red retention ratio vs DMSO, % at 10 µM; shares compounds with Efflux pump mplx; S. cerevisiae AD/CaCDR2, Nile Red retention, flow cytometry; in the data active = Nile Red retention ratio vs DMSO above about 190%;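 also: higher ratio means more blocking of Cdr2 efflux of the dye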
Cdr1 pump inh: inhibitors of Candida albicans Cdr1 efflux pump; shares compounds with Efflux pump mplx; S. cerevisiae AD/CaCDR1, Nile Red efflux, flow cytometry; inhibition, % at 10 µM; hit rate 1% among 1,700;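 active = inhibition above the screen-wide mean plus twice its standard deviation, cut at about 32% in these data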
The depositor's hits bear a star; · = not tested or not shown; + = active, no number.

SMILES	NR2F2 inh	Efflux pump mplx	SRC1 inh	NR5A2 inv ag	NCOA3 inh	SRC2 inh	Cmpd fluor yeast	Mdr1 pump inh	CaCdr2 efflux inh	Cdr1 pump inh
O=C(c1ccc(Cl)cc1)N1C2C=CC(C2)C1(C(F)(F)F)C(F)(F)F (centres undefined)	6.6	15.2*	-65.4	1.0	4.5	-12.1	128.2	1.0	106.0	0.0
CC1CC(C)CN(S(=O)(=O)c2ccc(NC(=O)C3CSC4(C)CCC(=O)N34)cc2)C1 (centres undefined)	-9.9	0.2	-7.3	-9.4	10.7	4.1	·	·	·	·
O=C(NC1CCCc2c1cnn2-c1ccc(F)cc1F)c1ccccn1 (centres undefined)	9.0	0.0	-6.9	-5.7	-8.0	-11.6	·	·	·	·
Cn1cc([N+](=O)[O-])c(C(=O)Nc2ccn(C34CC5CC(CC(C5)C3)C4)n2)n1	1.5	16.4*	-0.9	-2.5	-0.3	15.8	114.3	-0.2	101.7	0.0
Cc1csc(NC(=O)/C=C/c2ccc3c(c2)OCO3)n1	-33.0	-0.4	-32.2	-67.2	-4.3	-49.5	·	·	·	·
COC(=O)c1ccc(C2/C(=C(\O)c3cccc(OC)c3)C(=O)C(=O)N2CCCN2CCOCC2)cc1 (centres undefined)	13.0	9.7*	2.6	0.5	17.9	6.0	115.7	-0.2	96.0	0.1
COc1ccc(CNC(=O)c2cccc3c(-c4ccc(F)c(F)c4)coc23)cc1OC	·	·	17.8	18.7	15.3	·	·	·	·	·
CSCCC(NC(=O)c1ccccc1Cl)C(=O)N(C)Cc1cccs1 (centres undefined)	-3.7	5.5*	-10.3	1.2	-10.6	-20.1	101.1	0.0	106.3	0.1
CCOC(=O)Cc1csc(NC(=O)c2ccc(S(=O)(=O)N3CCCC3)cc2)n1	0.7	-0.1	-1.7	19.2	-29.4	11.4	·	·	·	·
COc1ncccc1C(=O)NC1CCCc2c1cnn2-c1cc(C)cc(C)c1 (centres undefined)	-3.5	-0.2	-5.9	-12.3	22.1	12.1	100.0	-0.2	108.3	-0.1
CNC(=S)N1CCc2cc(OC)c(OC)cc2C1	-11.2	0.1	11.7	-1.0	5.8	-14.1	108.3	-0.1	105.7	-0.2
Cc1cc(O)c(Sc2ncn[nH]2)cc1NS(=O)(=O)c1ccc(Cl)cc1	-9.9	-0.1	12.3	-22.1	16.6	13.6	103.1	0.2	96.3	0.1
CCCCNC(=O)OCC(CC)NC(=O)OC(C)C (centres undefined)	-2.3	1.9*	-0.5	8.9	13.9	-9.9	101.4	0.0	106.0	0.0
O=C(CSc1nnc(Cc2cccs2)n1Cc1ccco1)Nc1cc(Cl)cc(Cl)c1	-5.5	0.1	4.5	1.1	0.9	-10.7	114.1	-0.1	118.2	0.0
Cc1cccc(-c2nc(C#N)c(N3CCCCC3)o2)c1	-29.6	-0.2	-16.3	-6.9	-33.3	-44.7	·	·	·	·
O=C(Nc1ccc(N2CCN(Cc3ccccc3)CC2)cc1)c1ccco1	-9.9	0.0	-22.4	-12.2	-0.2	-15.2	·	·	·	·
CCOC(=O)c1c(C)[nH]c(C)c1C(=O)COC(=O)c1ccc(S(=O)(=O)C(F)F)cc1	17.1	0.0	-12.7	-12.7	7.4	-1.3	·	·	·	·
COc1cc(-c2coc3c(C(=O)NCc4ccc(N(C)C)cc4)cccc23)ccc1O	-6.2	·	-1.2	21.8	-6.4	-20.1	·	·	·	·
Cc1ccc(-n2c(C)cc(/C=C3\SC(=O)NC3=O)c2C)cc1	-3.1	-0.2	-166.7	-113.1	-94.4	-3.6	·	·	·	·
CCCCCCCCCC[N+](C)(C)CC/C=C1/c2ccccc2Sc2ccc(Cl)cc21	·	1.8*	-35.7	-3.9	8.7	·	98.2	0.0	116.4	0.0
Cc1ccc(OCc2cc(C(=O)NCC(C)(C)N3CCOCC3)no2)cc1C	-19.0	1.5	-207.2	-95.1	-77.5	-51.4	98.2	-0.1	97.7	0.8
COc1ccc(N(C(=O)c2ccco2)C(C(=O)NC2CCCCC2)c2cccs2)cc1OC (centres undefined)	-2.8	0.0	-9.7	9.0	11.8	0.0	·	·	·	·
CCN(CC)c1cccc(OCC(=O)N(C)CCC#N)c1	7.8	2.1*	-7.2	0.8	26.8	-9.9	202.1	0.7	142.3	1.3
O=C(Nc1ccccc1-c1ccccc1)c1cc(C(F)(F)F)cc(C(F)(F)F)c1	3.2	0.1	-17.9	3.4	9.0	1.2	·	·	·	·
Cc1c(CCOC(=O)C23CC4CC(CC(C)(C4)C2)C3)sc[n+]1Cc1ccccc1	2.2	1.2*	5.7	19.1	16.9	9.2	114.3	0.5	+	0.3
SMILES	NR2F2 inh	Efflux pump mplx	SRC1 inh	NR5A2 inv ag	NCOA3 inh	SRC2 inh	Cmpd fluor yeast	Mdr1 pump inh	CaCdr2 efflux inh	Cdr1 pump inh
Cc1ccc(-c2nnc(N)s2)cc1	-28.4	5.5*	-28.5	-36.5	-21.5	-22.4	112.7	1.0	105.1	0.1
O=C(O)CC/C(=N\NC(=O)c1ccccc1Br)c1ccccc1	-14.3	18.0*	7.9	-34.4	5.3	6.7	103.0	-0.2	97.7	-0.1
CC1(C)OC(=O)C(=NNc2ccc(O)cc2)C(=O)O1	12.2	0.0	-28.1	23.2	1.1	-19.1	·	·	·	·
CC1=NN(c2ccccc2)C(=O)C1C(=S)SC1CC(=O)NC1=O (centres undefined)	-13.9	·	-43.4	-63.8	-14.7	-23.1	·	·	·	·
COc1cc2cc(CN(CCc3cccc(C)c3)C(=S)NCCCN(C)C)c(=O)[nH]c2cc1OC	-2.8	0.2	11.8	-11.4	9.0	-48.5	·	·	·	·
CCN(CC)Cc1c(O)ccc2occ(C(=O)c3ccc(OC)cc3)c12	-19.9	-0.1	13.1	4.2	3.1	-27.8	·	·	·	·
COCCNC(=S)N1CCc2cc(OC)c(OC)cc2C1COc1ccc(C(C)C)cc1 (centres undefined)	-5.6	6.8*	13.1	-2.6	5.0	1.4	114.6	-0.1	112.4	0.0
CCO/C(C)=N/n1c2nc3ccccc3nc2c2c(=O)n(C3CCCC3)c(C)nc21	-10.6	-0.1	2.8	0.9	13.2	-34.7	·	·	·	·
O=C(CN1CCN(C(=O)CNC(=O)c2ccc3c(c2)OCO3)CC1)Nc1ccccc1Cl	-14.0	0.1	-14.6	1.5	-6.6	16.2	·	·	·	·
CCC(Sc1nc2ccsc2c(=O)n1Cc1ccc(C(=O)O)cc1)C(=O)Nc1ccc(C)c(Cl)c1 (centres undefined)	10.9	0.8*	-0.3	3.3	8.1	9.6	123.7	0.3	105.1	0.0
CC(=S)/C=C1\Sc2ccccc2N1C	-2.2	0.0	8.0	9.5	-16.8	-0.6	·	·	·	·
COc1ccc2nccc(/C=C/c3ccnc4ccc(OC)cc34)c2c1	-17.1	0.7*	13.8	10.3	-2.2	-0.4	99.7	0.0	171.6	0.3
